Test results: PMC11006913
Positions count from the first letter of the chain named.

Key:
Experiment in all cases: PBM; 200 nM protein, PBS
Conditions in all cases: dsDNA, one strand shown
CRX [1] = biological target: CRX (Homo sapiens, UniProt O43186 26-111)
CRX [2] = biological target: CRX (Homo sapiens, UniProt O43186 26-111, E42D)
CRX [3] = biological target: CRX (Homo sapiens, UniProt O43186 26-111, R41L)
PITX2 = PITX2 (Homo sapiens, UniProt Q99697 72-157)
NKX2-4 [4] = biological target: T1, NKX2-4 (Homo sapiens, UniProt Q9H2Z4 175-261, P217L)
T1 sequence: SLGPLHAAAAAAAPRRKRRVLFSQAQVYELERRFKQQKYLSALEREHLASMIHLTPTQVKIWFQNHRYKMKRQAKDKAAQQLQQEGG

NKX2-4 [5] = biological target: T2, NKX2-4 (Homo sapiens, UniProt Q9H2Z4 175-261, T231S)
T2 sequence: T1 sequence with L43P, T57S

NKX2-4 [6] = biological target: T3, NKX2-4 (Homo sapiens, UniProt Q9H2Z4 175-261)
T3 sequence: T1 sequence with L43P

NKX2-4 [7] = biological target: T4, NKX2-4 (Homo sapiens, UniProt Q9H2Z4 175-261, R246Q)
T4 sequence: T1 sequence with L43P, R72Q

HOXC10 [8] = biological target: HOXC10 (Homo sapiens, UniProt Q9NYD6 254-340)
HOXC10 (Homo sapiens, UniProt Q9NYD6 254-340), sequence (Q9NYD6 254-340): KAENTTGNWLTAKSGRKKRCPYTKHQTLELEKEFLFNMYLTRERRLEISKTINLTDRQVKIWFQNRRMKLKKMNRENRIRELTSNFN

HOXC10 [9] = biological target: HOXC10 (Homo sapiens, UniProt Q9NYD6 254-340, K271E)
HOXC10 (Homo sapiens, UniProt Q9NYD6 254-340, K271E), sequence (Q9NYD6 254-340 K271E): as the sequence (Q9NYD6 254-340) above, with K18E counted along it

NKX2-6 [10] = biological target: T5, NKX2-6 (Homo sapiens, UniProt A6NCS4 118-204, R150C)
T5 sequence: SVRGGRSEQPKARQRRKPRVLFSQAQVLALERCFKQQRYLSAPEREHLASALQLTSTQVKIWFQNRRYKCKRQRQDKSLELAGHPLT

NKX2-6 [11] = biological target: T6, NKX2-6 (Homo sapiens, UniProt A6NCS4 118-204)
T6 sequence: T5 sequence with C33R

NKX2-6 [12] = biological target: T7, NKX2-6 (Homo sapiens, UniProt A6NCS4 118-204, F151L)
T7 sequence: T5 sequence with C33R, F34L

HOXC9 [13] = biological target: HOXC9 (Homo sapiens, UniProt P31274 178-260, K195R)
HOXC9 (Homo sapiens, UniProt P31274 178-260, K195R), sequence (P31274 178-260 K195R): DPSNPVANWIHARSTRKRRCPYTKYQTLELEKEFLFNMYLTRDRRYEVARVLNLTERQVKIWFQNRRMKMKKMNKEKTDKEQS

HOXC9 [14] = biological target: HOXC9 (Homo sapiens, UniProt P31274 178-260)
HOXC9 (Homo sapiens, UniProt P31274 178-260), sequence (P31274 178-260): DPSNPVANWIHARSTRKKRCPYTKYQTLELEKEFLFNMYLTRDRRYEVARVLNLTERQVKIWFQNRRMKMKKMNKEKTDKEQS

HOXC9 [15] = biological target: HOXC9 (Homo sapiens, UniProt P31274 178-260, R193K)
HOXC9 (Homo sapiens, UniProt P31274 178-260, R193K), sequence (P31274 178-260 R193K): as the sequence (P31274 178-260) above, with R16K counted along it

HOXC9 [16] = biological target: HOXC9 (Homo sapiens, UniProt P31274 178-260, R222W)
HOXC9 (Homo sapiens, UniProt P31274 178-260, R222W), sequence (P31274 178-260 R222W): as the sequence (P31274 178-260) above, with R45W counted along it

HOXA2 [17] = biological target: HOXA2 (Homo sapiens, UniProt O43364 129-215, R185T)
HOXA2 (Homo sapiens, UniProt O43364 129-215, R185T), sequence (O43364 129-215 R185T): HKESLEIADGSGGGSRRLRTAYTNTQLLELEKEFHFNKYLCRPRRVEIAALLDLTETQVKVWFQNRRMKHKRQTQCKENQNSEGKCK

HOXA2 [18] = biological target: HOXA2 (Homo sapiens, UniProt O43364 129-215, R185K)
HOXA2 (Homo sapiens, UniProt O43364 129-215, R185K), sequence (O43364 129-215 R185K): as the sequence (O43364 129-215 R185T) above, with T57K counted along it

HOXA2 [19] = biological target: HOXA2 (Homo sapiens, UniProt O43364 129-215, Y150S)
HOXA2 (Homo sapiens, UniProt O43364 129-215, Y150S), sequence (O43364 129-215 Y150S): as the sequence (O43364 129-215 R185T) above, with Y22S, T57R counted along it

HOXA2 [20] = biological target: HOXA2 (Homo sapiens, UniProt O43364 129-215)
HOXA2 (Homo sapiens, UniProt O43364 129-215), sequence (O43364 129-215): as the sequence (O43364 129-215 R185T) above, with T57R counted along it

CRX (Homo sapiens, UniProt O43186 26-111, E42D), sequence (O43186 26-111 E42D): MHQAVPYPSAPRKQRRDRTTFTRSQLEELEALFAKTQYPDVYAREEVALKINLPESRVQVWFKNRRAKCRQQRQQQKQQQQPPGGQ
CRX (Homo sapiens, UniProt O43186 26-111), sequence (O43186 26-111): as the sequence (O43186 26-111 E42D) above, with D17E counted along it
CRX (Homo sapiens, UniProt O43186 26-111, R41L), sequence (O43186 26-111 R41L): as the sequence (O43186 26-111 E42D) above, with R16L, D17E counted along it

CGAGCACG
binding signal (CRX [1]): 8.2 upbm affinity estimate (log intensity, higher = more binding, comparable within an allelic series)
binding signal (CRX [2]): 8.12 upbm affinity estimate (log intensity, higher = more binding, comparable within an allelic series)
binding signal (CRX [3]): 8.16 upbm affinity estimate (log intensity, higher = more binding, comparable within an allelic series)

GAACGCCC
binding signal (CRX [1]): 8.05 upbm affinity estimate (log intensity, higher = more binding, comparable within an allelic series)
binding signal (CRX [2]): 8.12 upbm affinity estimate (log intensity, higher = more binding, comparable within an allelic series)
binding signal (CRX [3]): 8.13 upbm affinity estimate (log intensity, higher = more binding, comparable within an allelic series)

AGGCTTAA
binding signal (CRX [1]): 12.8 upbm affinity estimate (log intensity, higher = more binding, comparable within an allelic series)
binding signal (CRX [3]): 12.1 upbm affinity estimate (log intensity, higher = more binding, comparable within an allelic series)

AGATAATC
binding signal (CRX [1]): 12.9 upbm affinity estimate (log intensity, higher = more binding, comparable within an allelic series)
binding signal (CRX [2]): 12.7 upbm affinity estimate (log intensity, higher = more binding, comparable within an allelic series)
binding signal (CRX [3]): 12.7 upbm affinity estimate (log intensity, higher = more binding, comparable within an allelic series)

GGGCTTAA
binding signal (CRX [1]): 12.7 upbm affinity estimate (log intensity, higher = more binding, comparable within an allelic series)
binding signal (PITX2): 12.7 upbm affinity estimate (log intensity, higher = more binding, comparable within an allelic series)
binding signal (CRX [3]): 12.1 upbm affinity estimate (log intensity, higher = more binding, comparable within an allelic series)

ACCGTTAC
binding signal (NKX2-4 [4]): 9.89 upbm affinity estimate (log intensity, higher = more binding, comparable within an allelic series)
binding signal (NKX2-4 [5]): 9.95 upbm affinity estimate (log intensity, higher = more binding, comparable within an allelic series)
binding signal (NKX2-4 [6]): 9.88 upbm affinity estimate (log intensity, higher = more binding, comparable within an allelic series)
binding signal (NKX2-4 [7]): 9.92 upbm affinity estimate (log intensity, higher = more binding, comparable within an allelic series)

CGTCGGGC
binding signal (NKX2-4 [4]): 9.35 upbm affinity estimate (log intensity, higher = more binding, comparable within an allelic series)
binding signal (NKX2-4 [5]): 9.21 upbm affinity estimate (log intensity, higher = more binding, comparable within an allelic series)
binding signal (HOXC10 [8]): 10 upbm affinity estimate (log intensity, higher = more binding, comparable within an allelic series)
binding signal (NKX2-4 [6]): 9.36 upbm affinity estimate (log intensity, higher = more binding, comparable within an allelic series)
binding signal (HOXC10 [9]): 10.1 upbm affinity estimate (log intensity, higher = more binding, comparable within an allelic series)
binding signal (NKX2-4 [7]): 9.37 upbm affinity estimate (log intensity, higher = more binding, comparable within an allelic series)

CACGCCGC
binding signal (NKX2-4 [4]): 9.39 upbm affinity estimate (log intensity, higher = more binding, comparable within an allelic series)
binding signal (NKX2-4 [5]): 9.34 upbm affinity estimate (log intensity, higher = more binding, comparable within an allelic series)
binding signal (NKX2-4 [6]): 9.42 upbm affinity estimate (log intensity, higher = more binding, comparable within an allelic series)
binding signal (NKX2-6 [10]): 9.39 upbm affinity estimate (log intensity, higher = more binding, comparable within an allelic series)
binding signal (NKX2-6 [11]): 9.52 upbm affinity estimate (log intensity, higher = more binding, comparable within an allelic series)
binding signal (NKX2-4 [7]): 9.48 upbm affinity estimate (log intensity, higher = more binding, comparable within an allelic series)
binding signal (NKX2-6 [12]): 9.29 upbm affinity estimate (log intensity, higher = more binding, comparable within an allelic series)

AGCCTCAG
binding signal (NKX2-4 [4]): 9.76 upbm affinity estimate (log intensity, higher = more binding, comparable within an allelic series)
binding signal (NKX2-4 [5]): 9.76 upbm affinity estimate (log intensity, higher = more binding, comparable within an allelic series)
binding signal (HOXC10 [8]): 10.1 upbm affinity estimate (log intensity, higher = more binding, comparable within an allelic series)
binding signal (NKX2-4 [6]): 9.79 upbm affinity estimate (log intensity, higher = more binding, comparable within an allelic series)
binding signal (HOXC10 [9]): 10.1 upbm affinity estimate (log intensity, higher = more binding, comparable within an allelic series)
binding signal (NKX2-4 [7]): 9.76 upbm affinity estimate (log intensity, higher = more binding, comparable within an allelic series)

CGCGCCCG
binding signal (NKX2-4 [4]): 9.29 upbm affinity estimate (log intensity, higher = more binding, comparable within an allelic series)
binding signal (HOXC9 [13]): 9.51 upbm affinity estimate (log intensity, higher = more binding, comparable within an allelic series)
binding signal (NKX2-4 [5]): 9.29 upbm affinity estimate (log intensity, higher = more binding, comparable within an allelic series)
binding signal (NKX2-4 [6]): 9.39 upbm affinity estimate (log intensity, higher = more binding, comparable within an allelic series)
binding signal (HOXC9 [14]): 9.64 upbm affinity estimate (log intensity, higher = more binding, comparable within an allelic series)
binding signal (PITX2): 7.51 upbm affinity estimate (log intensity, higher = more binding, comparable within an allelic series)
binding signal (HOXC9 [15]): 9.54 upbm affinity estimate (log intensity, higher = more binding, comparable within an allelic series)
binding signal (NKX2-4 [7]): 9.3 upbm affinity estimate (log intensity, higher = more binding, comparable within an allelic series)
binding signal (HOXC9 [16]): 9.66 upbm affinity estimate (log intensity, higher = more binding, comparable within an allelic series)

GCGGGCCC
binding signal (NKX2-4 [4]): 9.61 upbm affinity estimate (log intensity, higher = more binding, comparable within an allelic series)
binding signal (NKX2-4 [5]): 9.54 upbm affinity estimate (log intensity, higher = more binding, comparable within an allelic series)
binding signal (NKX2-4 [6]): 9.63 upbm affinity estimate (log intensity, higher = more binding, comparable within an allelic series)
binding signal (NKX2-4 [7]): 9.68 upbm affinity estimate (log intensity, higher = more binding, comparable within an allelic series)

CCCACTCA
binding signal (NKX2-4 [4]): 12.4 upbm affinity estimate (log intensity, higher = more binding, comparable within an allelic series)
binding signal (NKX2-4 [5]): 12.7 upbm affinity estimate (log intensity, higher = more binding, comparable within an allelic series)
binding signal (NKX2-4 [6]): 12.2 upbm affinity estimate (log intensity, higher = more binding, comparable within an allelic series)
binding signal (NKX2-6 [10]): 11.3 upbm affinity estimate (log intensity, higher = more binding, comparable within an allelic series)
binding signal (NKX2-4 [7]): 12.6 upbm affinity estimate (log intensity, higher = more binding, comparable within an allelic series)

GCGTGCCC
binding signal (NKX2-4 [4]): 9.72 upbm affinity estimate (log intensity, higher = more binding, comparable within an allelic series)
binding signal (NKX2-4 [5]): 9.7 upbm affinity estimate (log intensity, higher = more binding, comparable within an allelic series)
binding signal (NKX2-4 [6]): 9.77 upbm affinity estimate (log intensity, higher = more binding, comparable within an allelic series)
binding signal (HOXA2 [17]): 7.23 upbm affinity estimate (log intensity, higher = more binding, comparable within an allelic series)
binding signal (HOXA2 [18]): 10.3 upbm affinity estimate (log intensity, higher = more binding, comparable within an allelic series)
binding signal (NKX2-4 [7]): 9.73 upbm affinity estimate (log intensity, higher = more binding, comparable within an allelic series)
binding signal (HOXA2 [19]): 10.3 upbm affinity estimate (log intensity, higher = more binding, comparable within an allelic series)
binding signal (HOXA2 [20]): 7.4 upbm affinity estimate (log intensity, higher = more binding, comparable within an allelic series)

CCCTCATA
binding signal (NKX2-4 [4]): 11.6 upbm affinity estimate (log intensity, higher = more binding, comparable within an allelic series)
binding signal (NKX2-4 [5]): 11.8 upbm affinity estimate (log intensity, higher = more binding, comparable within an allelic series)
binding signal (NKX2-4 [6]): 11.5 upbm affinity estimate (log intensity, higher = more binding, comparable within an allelic series)

GATGAGGA
binding signal (NKX2-4 [4]): 11.4 upbm affinity estimate (log intensity, higher = more binding, comparable within an allelic series)
binding signal (NKX2-4 [5]): 11.6 upbm affinity estimate (log intensity, higher = more binding, comparable within an allelic series)
binding signal (NKX2-4 [6]): 11.3 upbm affinity estimate (log intensity, higher = more binding, comparable within an allelic series)
